# High-throughput results: PubChem BioAssay, National Center for Advancing Translational Sciences (NCATS)
# Lassa entry inh: blocks Lassa virus binding to or entry into cells; Lassa virus pseudotype entry inhibition, cell reporter; Potency, µM (highest dose often 37.9 µM), most hits filed as inhibitors; actives 1.2% (n = 300,000); calls by dose curve; tested in HEK293 cells; note: nearly all actives have a fitted effect of over 50% in size
# Marburg entry inh: blocks Marburg virus binding to or entry into cells; actives 1.8% (n = 300,000); Potency, µM (titrated, usually from 37.8 µM), usual class: inhibitors; Marburg virus pseudotyped entry inhibition, cell reporter; AID 540276; calls by dose curve; tested in HEK293 cells
# Giardia FBPA inh: inhibitors of Giardia lamblia fructose-1,6-bisphosphate aldolase; purified Giardia FBPA; Potency, µM (doses to about 59.6 µM), actives largely listed as inhibitors; actives 0.71% (n = 290,000); AID 2451; note: nearly all actives have a fitted effect of over 55% in size
# Target sequence (A8B2U2 whole entry, looked up): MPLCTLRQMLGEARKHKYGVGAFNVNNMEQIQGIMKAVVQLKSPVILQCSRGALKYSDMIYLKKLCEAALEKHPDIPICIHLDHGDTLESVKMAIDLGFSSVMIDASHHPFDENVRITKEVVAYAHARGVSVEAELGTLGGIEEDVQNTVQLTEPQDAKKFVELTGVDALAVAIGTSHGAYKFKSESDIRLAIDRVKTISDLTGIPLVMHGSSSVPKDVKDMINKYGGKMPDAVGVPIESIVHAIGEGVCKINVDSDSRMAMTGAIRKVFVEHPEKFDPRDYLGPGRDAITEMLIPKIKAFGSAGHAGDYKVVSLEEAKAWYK
#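 Giardia FBPA (40 nM reagent) was preincubated 10 min at RT with compound (up to 57.5 uM final), then substrate plus GAPDH/TPI/NAD/arsenate coupling system with diaphorase/resazurin was added; resorufin fluorescence (525/598 nm) was read after 20 min.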
# HCV inhibitor: HCV inhibition; Huh7.5.1 HCVcc-Cre infection, luciferase reporter, 44 h; Potency, µM (series often up to 41.8 µM), hits mostly inhibitors; actives 3.4% (n = 340,000); AID 651820
#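 HCVcc-Cre virus at an moi near 0.5 was added right after compound to cells cultured 4 h from seeding (1,000 cells/well). Luciferase activity was determined 44 h later, 15 min after substrate addition at RT.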
# FMDV inh: antivirals against foot and mouth disease virus; FMDV antiviral cell-based qHTS; Potency, µM (doses to about 57.9 µM), actives largely listed as inhibitors; actives 1.2% (n = 410,000); calls by dose curve; tested in HEK293T cells; note: read-out not given here; nearly all actives have a fitted effect of over 45% in size
# HCMV antiviral: blocks human cytomegalovirus replication. HFF cells, HCMV-luciferase reporter, 72 h; stronger effect = lower value. activity change, negative = inhibition, % at 57.5 µM. actives 4.5% (n = 410,000). AID 1259415; in the data active = activity change below about -60%; inconclusive = no clear call, values can overlap the other calls; inactive = above about -39%
#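 Luciferase read-out from HCMV-luciferase-infected HFFs (MOI 1 PFU/cell) 72 h post infection at 37C; compounds added after 16 h cell attachment; activity normalized between buffer-only basal and Salinomycin (10uM) inhibitor controls.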
# Numbers stand for hits; – = inactive; ? = inconclusive; · = no result shown; [ ] = remark or other dose. Only some compounds are listed: those with a hit (about 8.3% of all), similar ones and a draw of the others. Unless noted, calls come from the whole dose curve; as a rule, active = well fitted curve in the direction sought with a large enough effect; inconclusive = small, poorly fitted or top-dose-only effect, or another doubt; inactive = no such curve, though single readings can be large; an effect the other way counts as inactive or inconclusive.
SMILES,Lassa entry inh,Marburg entry inh,Giardia FBPA inh,HCV inhibitor,FMDV inh,HCMV antiviral
COc1ccccc1NC(=O)N1CCN(c2cccc(C(F)(F)F)c2)CC1,–,–,–,11.2µM,?,–
CCc1ccccc1NC(=O)CNC(=O)c1ccc(S(=O)(=O)NCc2ccco2)cc1,·,·,·,·,–,-102.1
O=C(C1CCCN(S(=O)(=O)c2cccc3nsnc23)C1)N1CCN(c2ccccn2)CC1 (stereo not drawn),–,?,–,?,28µM,-65
COc1ccc(C)cc1NC(=O)c1oc2ccc(S(=O)(=O)N3CCC4(CC3)OCCO4)cc2c1C,–,·,·,·,–,–
Cc1ccc(C(O)C2=CCCC2=O)cc1 (stereo not drawn),·,?,–,·,·,·
C=Cc1ccc(Cn2c(C(=O)O)c(CNCc3ccc(F)cc3)c3ccc(C)cc32)cc1,?,·,·,·,?,-91
CSc1nc(-c2ccccc2)c(C#N)c(=O)[nH]1,·,·,–,–,–,–
Fc1ccc2[nH]c3c(NCCN4CCOCC4)ncnc3c2c1,–,–,–,?,–,·
c1ccc(-c2nnc(-c3ccccn3)nc2NC2CCCCC2)cc1,5.01µM,3.55µM,?,1.58µM,–,-100.3
CCC(C)C(=O)OC1CCC=C2C=CC(C)C(CCC3CC(O)CC(=O)O3)[C@@H]21 (stereo partly drawn),·,·,–,·,·,·
CC1=C(C(=O)O)N2C(=O)C(NC(=O)C(N)c3ccccc3)C2SC1 (stereo not drawn),·,·,?,·,–,·
CCOc1ccc(C(C)=O)cc1Cn1nc(C(=O)O)c2ccccc2c1=O,–,?,–,7.9µM,?,–
O=C(Nc1cccc([N+](=O)[O-])c1)Nc1ccc2c(c1)CCC2,?,?,–,?,–,-103.4
Cc1cc(NC(=O)CSc2ccccc2)no1,–,?,–,–,–,-102.1
CC(C)(C)OC(=O)N(CCc1ccccc1)Cc1ccc(OCc2cccc(NC(=O)C3CC3)c2)cc1,·,·,·,12.6µM,22.4µM,?
COc1ccccc1C1(O)CCN(CCCn2c3ccccc3c3ccccc32)CC1,·,·,–,·,?,·
O=C(OCC1CCCO1)c1ccc2c(c1)N(Cc1c(F)cccc1Cl)C(=O)c1ccccc1S2(=O)=O (stereo not drawn),–,·,·,·,–,–
CN(C)/C=N/C(=S)Nc1ccc(Cl)cc1Cl,?,–,–,14.1µM,–,–
Cc1cc(N2CCN(C(=O)Nc3ccc(F)cc3F)CC2)c2ccccc2n1,?,–,–,?,–,·
CCn1c(SCc2ccccc2Cl)nc(=O)c2c(C(=O)OC)cc(C3CC3)nc21,–,·,·,·,–,–
Cn1c(=O)c(Nc2ccc(O)cc2)c2c3c(cccc31)C(=O)c1ccccc1-2,–,–,?,?,–,-61
COc1ccc(C)cc1NC(=O)Nc1ccccc1,–,–,–,3.2µM,–,–
COc1ccccc1/C=c1\sc2nc(-c3ccccc3OC)nn2c1=O,–,?,–,–,–,–
Cc1ccc(N(C(=O)CNC(=O)c2ccco2)C(C(=O)NC2CCCC2)c2ccncc2)cc1F (stereo not drawn),–,–,–,–,–,–
Cc1ccc(NC(=O)c2ccc(NS(=O)(=O)c3cccc4cccnc34)cc2)cc1,?,–,–,10µM,–,·
SMILES,Lassa entry inh,Marburg entry inh,Giardia FBPA inh,HCV inhibitor,FMDV inh,HCMV antiviral
CCOC(=O)CSC1=C(C#N)[C@H](c2ccc(C)cc2)[C@H](C(=O)OC)C(=O)N1,·,–,·,·,·,·
CCCCc1ccc(NC(=O)N2CCN(c3cc(C)nc4ccccc34)CC2)c(C)c1,·,·,–,6.3µM,35µM,·
Cc1ccccc1C(=O)NNC(=O)CCc1ccccc1,–,–,–,–,–,–
CCOP(=O)(OCC)C(CC)N1CCOCC1 (stereo not drawn),–,–,–,–,–,–
O=C(Nc1ccc(O)cc1)c1cccc(Oc2ccc([N+](=O)[O-])cc2)c1,?,?,–,11.2µM,–,–
CC(C)(C)OC(=O)N1CCC[C@H]1C(O)(c1ccccc1)c1ccccc1,·,–,–,·,·,·
Cc1cn2c(=O)cc(COc3cccc(NC(=O)c4ccc(C(C)(C)C)cc4)c3)nc2s1,–,?,·,·,–,–
CN(C)c1ccc(/C=N/NC(=O)c2cc(-c3ccc4c(c3)OCO4)n[nH]2)cc1,?,–,–,?,–,–
Cc1nc(SCC(=O)N2CCN(c3ccccc3)CC2)c2oc3ccccc3c2n1,?,–,–,10µM,25µM,–
O=C(Nc1cccc(S(=O)(=O)N2CCCCC2)c1)[C@@H]1CCCN1S(=O)(=O)c1ccccc1C(F)(F)F,·,·,·,14µM,–,–
CCOC(=O)C1C(C(=O)OC)=C(c2ccc(F)cc2)c2ccccc2N1S(=O)(=O)C(F)(F)F (stereo not drawn),·,·,–,?,–,–
CCCOc1ccc(-c2nnn(CC(=O)N3CCCC(C)C3)n2)cc1 (stereo not drawn),·,·,–,?,–,–
CCCC(=O)NC(=S)Nc1cccc2c(O)cccc12,–,–,–,–,–,-99.3
CC(=O)c1ccc(N2CCN(S(=O)(=O)c3cc(-c4onc(C)c4C)ccc3C)CC2)cc1,–,·,·,·,?,-67
CCc1cccc(C)c1NC(=O)Cn1ccn(Cc2ccc(Cl)cc2)c(=O)c1=O,–,·,·,·,–,–
COc1ccccc1Cn1c(=S)[nH]c2cc(C(=O)NCCN(C)C)ccc2c1=O,–,10µM,–,?,–,–
Cc1cccc2cc3c(N)c(C#N)sc3nc12,–,?,–,?,–,-63
COc1ccc(C(=O)Nn2c(SCC(=O)c3ccc(Cl)cc3)nc3ccccc3c2=O)cc1,?,?,–,–,–,–
C=C1CCN(C(Cc2ccccc2)C(=O)O)S(=O)(=O)c2ccccc21 (stereo not drawn),·,·,–,·,·,·
O=S1(=O)N[C@@H](Cc2ccccc2)COc2cc(N3CCCCC3)ccc21,·,?,·,·,·,–
Cc1ccc(S(=O)(=O)c2ccc([N+](=O)[O-])o2)cc1,?,7.9µM,·,3.5µM,18µM,–
CCCn1c(-c2ccc(F)cc2)nc2c(NCCN3CCCCC3)nc(C)nc21,·,·,–,·,·,·
C[C@H]1[C@H](OC(=O)CCC(=O)NCc2ccc(C(=O)O)cc2)O[C@@H]2O[C@@]3(C)CC[C@H]4[C@H](C)CC[C@@H]1C24OO3,?,?,–,?,–,·
Cc1cc(C(=O)CSc2nnc3ccccn23)c(C)n1-c1ccccc1,0.891µM,0.316µM,–,–,3.16µM,-72.4
COc1ccc(Oc2c(-c3ccc(O)cc3O)n[nH]c2C)cc1,?,–,–,–,–,–
COC(=O)C1=C(C(=O)OC)[C@@H]2N(Cc3ccccc3)c3ccccc3[C@@]23C[C@@H](C(=O)OC)N(S(=O)(=O)c2ccc([N+](=O)[O-])cc2)C3=N1,·,·,–[12.9 µM],·,·,·
C[C@H]1Cc2c(COc3ccccc3)nc3c(c2CO1)CN(C(=O)c1cc(I)ccc1F)CC3,·,–,–[12.9 µM],·,·,·
Cc1ccc(C(=O)N2C(=S)C(c3ccc(F)cc3)=NC23CCN(C)CC3)cc1,?,?,–,?,–,-85
